The values below come from PubChem BioAssay (EPA / NIEHS).

Molecules are shown by their SMILES. The source made the active and inactive calls. The calls were made as follows: active = hit-call score of the fitted dose curve at least 0.9, where 1 is the maximum; inactive = score below 0.9.

Read-out in assay [1]: TIMP metallopeptidase inhibitor 1 (TIMP1), TIMP1 (gene 7076)
Kind of assay: BSK_hDFCGF_TIMP1: BioMAP Diversity Plus: hDFCGF Assay for TIMP metallopeptidase inhibitor 1 (TIMP1) Biomarker Activity (AID 2283062). As to conditions: primary human foreskin fibroblasts; actives raise or lower the signal. The method, boiled down:
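Primary human foreskin fibroblasts in the hDFCGF system were dosed with compound for 24 h, then TIMP-1 was measured by ELISA. Activity was fitted bidirectionally relative to DMSO control; parallel SRB staining assessed cytotoxicity.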

Read-out in assay [2]: Monokine induced gamma interferon (MIG), CXCL9 (gene 4283)
Kind of assay: BSK_hDFCGF_MIG: BioMAP Diversity Plus: hDFCGF Assay for Monokine induced gamma interferon (MIG) Biomarker Activity (AID 2283063). The note with it: primary human foreskin fibroblasts; actives raise or lower the signal. A digest of the protocol:
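ELISA read-out of MIG from primary human dermal fibroblasts 24 h post-dosing. Gain or loss of signal fitted bidirectionally, DMSO as baseline.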

Read-out in assay [3]: Matrix Metallopeptidase 1 (MMP1), MMP1 (gene 4312)
Description: BSK_hDFCGF_MMP1: BioMAP Diversity Plus: hDFCGF Assay for Matrix Metallopeptidase 1 (MMP1) Biomarker Activity (AID 2283064). As to conditions: primary human foreskin fibroblasts; actives raise or lower the signal. A digest of the protocol:
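hDFCGF primary fibroblasts (human foreskin); chemical added; 24 h; MMP1 by ELISA; bidirectional fit vs DMSO.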

Read-out in assay [4]: Vascular cell adhesion molecule 1 (VCAM1), VCAM1 (gene 7412)
Description: BSK_hDFCGF_VCAM1: BioMAP Diversity Plus: hDFCGF Assay for Vascular cell adhesion molecule 1 (VCAM1) Biomarker Activity (AID 2283065).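 As to AC50: VCAM-1 protein level quantified by ELISA after 24 h chemical exposure.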 As to conditions: primary human foreskin fibroblasts; actives raise or lower the signal. A digest of the protocol:
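Primary human foreskin fibroblasts (hDFCGF system) were dosed with chemical and VCAM-1 was measured by ELISA 24 h later. Bidirectional curve fitting used DMSO as negative control and activity baseline.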

Read-out in assay [5]: Plasminogen activator inhibitor-1 (PAI1), SERPINE1 (gene 5054)
Kind of assay: BSK_hDFCGF_PAI1: BioMAP Diversity Plus: hDFCGF Assay for Plasminogen activator inhibitor-1 (PAI1) Biomarker Activity (AID 2283066). As to conditions: primary human foreskin fibroblasts; actives raise or lower the signal. A digest of the protocol: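 PAI-1 levels, determined by ELISA, served as the endpoint in human foreskin fibroblast cultures exposed to compound for 24 h, with DMSO as baseline.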

Read-out in assay [6]: Intercellular Adhesion Molecule 1 (ICAM1), ICAM1 (gene 3383)
Kind of assay: BSK_KF3CT_ICAM1: BioMAP Diversity Plus: KF3CT Assay for Intercellular Adhesion Molecule 1 (ICAM1) Biomarker Activity (AID 2283067). As to conditions: primary human keratinocytes with fibroblasts; actives raise or lower the signal. The method, boiled down: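 Human keratinocyte plus foreskin fibroblast primary co-culture was exposed to chemical for 24 h. ICAM-1 was then quantified by ELISA, and the data were fit bidirectionally against DMSO as the negative control and baseline.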

Read-out in assay [7]: Interferon-gamma inducible Protein 10 (IP10), CXCL10 (gene 3627)
Kind of assay: BSK_KF3CT_IP10: BioMAP Diversity Plus: KF3CT Assay for Interferon-gamma inducible Protein 10 (IP10) Biomarker Activity (AID 2283068). As to conditions: primary human keratinocytes with fibroblasts; actives raise or lower the signal. A digest of the protocol: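 ELISA read-out of IP-10 after 24 h chemical dosing of human skin primary co-culture (keratinocytes, foreskin fibroblasts). Gain or loss of signal relative to DMSO, bidirectional curve fit.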

Assay [8] is described as follows: BSK_KF3CT_SRB: Viability Assessment in the BioMAP Diversity Plus: KF3CT Assay (AID 2283069).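 Also: total protein by sulforhodamine B staining as a cytotoxicity measure; read 24 h after compound addition; fitted for both signal gain and loss against DMSO baseline.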 As to conditions: primary human keratinocytes with fibroblasts. A digest of the protocol: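 Keratinocytes co-cultured with foreskin fibroblasts (human primary); chemical added, 24 h; fix 10% TCA, stain 0.1% SRB, A560. Bidirectional fit vs DMSO.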
Read-out in assay [9]: Interleukin-1 alpha (IL1a), IL1A (gene 3552)
Description: BSK_KF3CT_IL1a: BioMAP Diversity Plus: KF3CT Assay for Interleukin-1 alpha (IL1a) Biomarker Activity (AID 2283070). The note with it: primary human keratinocytes with fibroblasts; actives raise or lower the signal. The method, boiled down: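 Chemicals were dosed onto co-cultured human keratinocytes and foreskin fibroblasts, IL-1a was quantified by ELISA at 24 h, and activity was fitted in both directions relative to DMSO controls.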

Read-out in assay [10]: TIMP metallopeptidase inhibitor 2 (TIMP2), TIMP2 (gene 7077)
Kind of assay: BSK_KF3CT_TIMP2: BioMAP Diversity Plus: KF3CT Assay for TIMP metallopeptidase inhibitor 2 (TIMP2) Biomarker Activity (AID 2283071). The note with it: primary human keratinocytes with fibroblasts; actives raise or lower the signal. A digest of the protocol: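 Keratinocyte–fibroblast co-culture, 24 h exposure; TIMP-2 ELISA, DMSO-normalised bidirectional fit. Parallel SRB (0.1%, TCA-fixed, 560 nm) total-protein staining gauges cytotoxicity.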

Read-out in assay [11]: Transforming growth factor beta 1 (TGFb1), TGFB1 (gene 7040)
Description: BSK_KF3CT_TGFb1: BioMAP Diversity Plus: KF3CT Assay for Transforming growth factor beta 1 (TGFb1) Biomarker Activity (AID 2283072). The note with it: primary human keratinocytes with fibroblasts; actives raise or lower the signal. The method, boiled down:
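Signal changes in either direction, relative to DMSO, define activity here. TGF-b1 is read by ELISA from a human keratinocyte-fibroblast co-culture 24 h post-dose.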

Read-out in assay [12]: C-C motif chemokine 2 (Homo sapiens) (UniProt P13500)
Kind of assay: BSK_KF3CT_MCP1: BioMAP Diversity Plus: KF3CT Assay for Monocyte Chemoattractant Protein 1 (MCP1/CCL2) Biomarker Activity (AID 2283073). As to conditions: primary human keratinocytes with fibroblasts; actives raise or lower the signal. The method, boiled down: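 Human keratinocyte plus foreskin fibroblast primary co-culture exposed to chemical for 24 h. MCP-1 levels measured by ELISA. Bidirectional curve fitting relative to DMSO negative control as baseline.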

Read-out in assay [13]: Matrix Metallopeptidase 9 (MMP9), MMP9 (gene 4318)
Kind of assay: BSK_KF3CT_MMP9: BioMAP Diversity Plus: KF3CT Assay for Matrix Metallopeptidase 9 (MMP9) Biomarker Activity (AID 2283074).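 As to AC50: MMP9 protein level quantified by ELISA in the co-culture.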 As to conditions: primary human keratinocytes with fibroblasts; actives raise or lower the signal. A digest of the protocol:
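Human keratinocyte/foreskin fibroblast co-culture; compound added; 24 h; MMP-9 by ELISA; bidirectional fit vs DMSO baseline.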

Read-out in assay [14]: urokinase plasminogen activator (uPA), PLAU (gene 5328)
Kind of assay: BSK_KF3CT_uPA: BioMAP Diversity Plus: KF3CT Assay for urokinase plasminogen activator (uPA) Biomarker Activity (AID 2283075). The note with it: primary human keratinocytes with fibroblasts; actives raise or lower the signal. A digest of the protocol:
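ELISA readout of uPA, analyzed for signal gain or loss relative to DMSO, from a human primary keratinocyte–foreskin fibroblast co-culture measured 24 h after chemical treatment.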

Read-out in assay [15]: CD40, CD40 (gene 958)
Kind of assay: BSK_LPS_CD40: BioMAP Diversity Plus: LPS Assay for CD40 Biomarker Activity (AID 2283076). As to conditions: primary human HUVEC with PBMC; actives raise or lower the signal. A digest of the protocol: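 Primary human umbilical vein endothelial cells co-cultured with peripheral blood mononuclear cells, LPS-stimulated, were dosed with chemical and read 24 h later. CD40 levels were measured by ELISA and fitted bidirectionally against DMSO as negative control and baseline.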

Read-out in assay [16]: E-selectin (Homo sapiens) (UniProt P16581)
Kind of assay: BSK_LPS_Eselectin: BioMAP Diversity Plus: LPS Assay for Eselectin Biomarker Activity (AID 2283077). As to conditions: primary human HUVEC with PBMC; actives raise or lower the signal. A digest of the protocol: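 Human umbilical vein endothelial cells co-cultured with peripheral blood mononuclear cells under LPS stimulation; E-selectin measured by ELISA 24 h after chemical dosing. Activity fitted bidirectionally against DMSO as negative control and baseline.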

Read-out in assay [17]: Interleukin-8 (IL8), CXCL8 (gene 3576)
Kind of assay: BSK_LPS_IL8: BioMAP Diversity Plus: LPS Assay for Interleukin-8 (IL8) Biomarker Activity (AID 2283078). As to conditions: primary human HUVEC with PBMC; actives raise or lower the signal. A digest of the protocol: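 Human umbilical vein endothelial cells co-cultured with PBMC were stimulated with LPS; IL-8 levels were measured by ELISA 24 h after chemical dosing. Activity was fitted bidirectionally against DMSO as negative control and baseline.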

The nature of assay [18]: BSK_LPS_SRB: Viability Assessment in the BioMAP Diversity Plus: LPS Assay (AID 2283079).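 Also: total protein by sulforhodamine B absorbance as a cytotoxicity measure; measured one day after compound addition; fitted in both directions against DMSO so loss or gain of signal counts.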 The note with it: primary human HUVEC with PBMC. The method, boiled down: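 Human umbilical vein endothelial cells co-cultured with PBMC (LPS system) were dosed for 24 h. Total protein was stained with 0.1% sulforhodamine B after 10% TCA fixation, read at 560 nm, and fitted bidirectionally against DMSO baseline.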

Read-out in assay [19]: Monocyte Chemoattractant Protein-1 (MCP1), CCL2 (gene 6347)
Description: BSK_LPS_MCP1: BioMAP Diversity Plus: LPS Assay for Monocyte Chemoattractant Protein-1 (MCP1) Biomarker Activity (AID 2283081).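 As to AC50: co-culture stimulated with LPS; secreted MCP-1 protein quantified by ELISA in culture supernatant.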 As to conditions: primary human HUVEC with PBMC; actives raise or lower the signal. The method, boiled down:
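HUVEC plus PBMC co-culture (human primary cells, LPS system) exposed to test chemical for 24 h; MCP-1 measured by ELISA. Bidirectional curve fitting against DMSO baseline; parallel SRB total-protein staining flags overt cytotoxicity.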

Read-out in assay [20]: Interleukin-1 alpha (IL1a), IL1A (gene 3552)
Description: BSK_LPS_IL1a: BioMAP Diversity Plus: LPS Assay for Interleukin-1 alpha (IL1a) Biomarker Activity (AID 2283080). As to conditions: primary human HUVEC with PBMC; actives raise or lower the signal. The method, boiled down: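 Human umbilical vein endothelial cells co-cultured with peripheral blood mononuclear cells were LPS-stimulated and exposed to test chemicals for 24 h. IL-1 alpha was quantified by ELISA, with bidirectional curve fitting against DMSO as the negative control and baseline.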

Chain of E-selectin (Homo sapiens) (P16581 whole entry, looked up): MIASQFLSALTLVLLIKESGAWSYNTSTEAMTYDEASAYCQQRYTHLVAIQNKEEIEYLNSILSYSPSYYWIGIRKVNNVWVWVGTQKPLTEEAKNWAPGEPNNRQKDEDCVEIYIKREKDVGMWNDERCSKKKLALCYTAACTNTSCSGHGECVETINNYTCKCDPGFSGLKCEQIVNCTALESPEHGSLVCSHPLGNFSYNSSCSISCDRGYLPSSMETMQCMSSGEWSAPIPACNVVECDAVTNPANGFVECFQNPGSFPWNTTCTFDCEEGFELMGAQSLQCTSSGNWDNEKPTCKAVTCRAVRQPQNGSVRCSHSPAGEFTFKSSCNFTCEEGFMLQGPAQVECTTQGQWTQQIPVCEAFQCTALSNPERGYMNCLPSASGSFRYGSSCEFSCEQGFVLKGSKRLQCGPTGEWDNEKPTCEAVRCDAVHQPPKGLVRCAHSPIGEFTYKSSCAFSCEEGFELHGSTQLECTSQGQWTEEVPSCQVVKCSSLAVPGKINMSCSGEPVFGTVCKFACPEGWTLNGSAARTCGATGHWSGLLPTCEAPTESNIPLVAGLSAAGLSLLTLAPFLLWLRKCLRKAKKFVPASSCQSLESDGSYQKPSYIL

`Cc1cccc2ccccc12`: the outcome in assay [1], in [2], in assay [3], in assay [4], in assay [5] and in [6] was inactive. Besides, the outcome in [7], in [8], in assay [9], in [10], in assay [11] and in assay [12] was inactive. The result in assay [13], in assay [14], in [15], in [16], in assay [17] and in assay [18] was inactive. Moreover, in [19], the outcome was inactive.

As to `CC(=O)N1CCN(c2ccc(OC[C@H]3CO[C@](Cn4ccnc4)(c4ccc(Cl)cc4Cl)O3)cc2)CC1`, the AC50 is 35.4 µM (active) in assay [1]; 36.9 µM (active) in [2]; 32.6 µM (active) in assay [3]; 35.5 µM (active) in assay [4]; 34.2 µM (active) in [5]; 30.9 µM (active) in [6]. Also, the AC50 in assay [7] was 34.5 µM (active); in assay [8] it was 26.6 µM (active); in assay [9], 33.6 µM (active); in [10], 31.5 µM (active); in assay [11] it was 29.2 µM (active); in [13], 29.8 µM (active). Also, the AC50 was 30.8 µM (active) in assay [14]; 11.8 µM (active) in assay [15]; 32.2 µM (active) in [16]; 29.9 µM (active) in assay [17]; 20 µM (active) in assay [18]; 31 µM (active) in assay [19]. Besides, the outcome in assay [12] was inactive.

Take `O=C(OCCCCCCOC(=O)c1ccccc1)c1ccccc1`: the result in assay [1], in assay [2], in assay [3], in [4], in assay [5] and in [6] was inactive. Also, the outcome in assay [7], in [8], in assay [9], in [10], in assay [11] and in assay [12] was inactive. Further, the outcome in [13], in assay [14], in assay [15], in assay [16], in [17] and in assay [18] was inactive. Also, the result in [19] was inactive.

As to `CCCCCCCCCC(=O)O`, the outcome in assay [1], in [2], in [3], in assay [4], in assay [5] and in assay [6] was inactive. Moreover, the result in [7], in assay [8], in assay [9], in assay [10], in [11] and in assay [12] was inactive. The outcome in assay [13], in assay [14], in [15], in assay [16], in assay [17] and in [18] was inactive. The result in assay [20] and in [19] was inactive.

Take `O=C1c2ccccc2C(=O)N1CCc1noc(-c2ccc(CN3CCCCCC3)s2)n1`: the outcome in assay [1], in assay [2], in assay [3], in assay [4], in [5] and in [6] was inactive. For the same compound, the result in assay [7], in assay [8], in assay [9], in [10], in assay [11] and in assay [12] was inactive. Besides, the result in [13], in assay [14], in [15], in [16], in assay [17] and in assay [18] was inactive. In [19], the result was inactive.

On to `Cc1cc(F)ccc1-c1cc(N2CC[C@@H](O)[C@H]2CO)ncc1N(C)C(=O)C(C)(C)c1cc(C(F)(F)F)cc(C(F)(F)F)c1`, for which the AC50 in assay [1] is 12.4 µM (active); in assay [2] it was 15.8 µM (active); in [3], 16.7 µM (active); in assay [4], 12.6 µM (active); in assay [5] it was 11.3 µM (active); in assay [6] it was 26.3 µM (active). Besides, the AC50 is 13.2 µM (active) in assay [7]; 13.5 µM (active) in assay [8]; 15 µM (active) in assay [9]; 12.4 µM (active) in assay [10]; 25.1 µM (active) in [11]; 14.9 µM (active) in assay [12]. The AC50 was 12.3 µM (active) in assay [13]; 12.7 µM (active) in assay [14]; 8.65 µM (active) in assay [15]; 11.3 µM (active) in assay [16]; 10.8 µM (active) in assay [17]; 11.3 µM (active) in assay [18]. For the same compound, the figures for the AC50 in assay [20] and in assay [19] were 9.95 µM (active) and 10.8 µM (active), respectively.
